Bioassay records as filed in PubChem BioAssay.
An excerpt weighted towards active compounds, which were near 2.9% of everything screened.
a7 integrin act = integrin-mediated muscular dystrophy alleviation activation; alpha7betagal myoblasts, beta-gal FDG fluorescence, 48 h; actives 0.064% (n = 350,000); Potency, µM (doses to about 38.3 µM), for inactives: top-dose activation, most hits filed as activators; active = well fitted activation curve with a large enough effect; inconclusive = small, poorly fitted or top-dose-only effect; inactive = no such curve, though single readings can be large or run the other way;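 also: potency is read from the fitted curve at half-maximal effect; 100% = response of the positive control SU9516; nearly all actives have a fitted effect of over 60% in size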
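Alpha7betagal+/- myoblasts (passage 13) were plated 16-24 hr, then exposed to compounds (1:260 dilution of DMSO stock) for 48 hours at 37C. After MPER lysis, β-galactosidase reporter activity was read as FDG fluorescence (ex 480/em 540) after 30 minutes.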
DRD3 agonist = D3 dopamine receptor (human) agonism; P35462; D3R DiscoveRx beta-arrestin cells, luminescence, 90 min; max activation, %; actives 0.58% (n = 410,000); AID 652048; in the data active = max activation above about 30%; also: 0% is about no effect
Target sequence (P35462 whole entry, looked up): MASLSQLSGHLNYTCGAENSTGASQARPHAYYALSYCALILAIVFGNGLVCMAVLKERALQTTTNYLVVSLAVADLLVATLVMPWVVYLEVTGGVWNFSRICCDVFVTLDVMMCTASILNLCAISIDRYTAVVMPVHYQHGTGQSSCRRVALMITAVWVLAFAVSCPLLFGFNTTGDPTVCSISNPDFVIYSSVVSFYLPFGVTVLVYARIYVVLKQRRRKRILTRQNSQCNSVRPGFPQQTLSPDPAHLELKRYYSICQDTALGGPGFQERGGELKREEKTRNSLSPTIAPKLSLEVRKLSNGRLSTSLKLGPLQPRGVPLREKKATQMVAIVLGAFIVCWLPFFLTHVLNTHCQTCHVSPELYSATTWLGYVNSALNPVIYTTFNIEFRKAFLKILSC
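Cells at 1500/well, incubated overnight, then treated with pinned compounds (dopamine as control) for 90 min at 37 degrees C. DiscoveRx reagent added for 30 - 60 minutes at room temperature; luminescence read.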
D3 antag = blocks the human D3 dopamine receptor; AID 652054; D3R cells, DiscoveRx beta-arrestin luminescence, antagonist mode; hits give low values; max response, negative = inhibition, %; P35462; actives 2.5% (n = 360,000); in the data active = max response below about -50%; inconclusive = no clear call, values can overlap the other calls; also: % is scaled to controls: 0 for no effect and ±100 for the full control effect
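Cells expressing the human receptor were seeded at 1500 cells/well, incubated overnight at 37 degrees C in 5% CO2, then exposed to library compounds with dopamine controls for 90 minutes at 37 degrees C before luminescent detection.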
* = called active by the depositor; ? = inconclusive; . = no result given; [ ] = another dose, or the depositor's remark.

SMILES	a7 integrin act	DRD3 agonist	D3 antag
CC(C)(C)OC(=O)NCCCC[C@@H](C(=O)NCCCCCCCCCCC(=O)N1CCN(C(=O)OC(C)(C)C)CC1)n1cc(CCO)nn1	-21.5%	37.7*	29.5
C#CCOCCOCCOCCNc1nc(N2CCN(C(=O)[C@H](CCC(=O)O)n3cc(C(N)CO)nn3)CC2)nc(N2CCN(C(=O)[C@H](CCC(=O)O)n3cc(C(N)[C@H](C)CC)nn3)CC2)n1 (some centres undefined)	2.6%	2.4	2.9
COc1ccccc1NC(=O)C1C2C=CC(C2)C1C(=O)NCc1cccnc1 (centres undefined)	-41.1%	7.8	0.8
O=C(NCc1ccco1)c1ccc2c(=O)n(CCC3=CCCCC3)c(=O)[nH]c2c1	-23.3%	-2.3	37.2
CCOC(=O)c1c(NC(=O)CSc2nnc(N)s2)sc(C)c1-c1ccc(C)cc1	25.1%	43.2*	67.8
COC(=O)c1ccccc1NC(=O)C1CCN(C(=O)N2CC(C)Oc3ccccc32)CC1 (centres undefined)	.	1.7	.
COc1ccc(C(NC(=O)C2CCN(CCOc3ccccc3)CC2)c2ccccn2)cc1 (centres undefined)	.	4.5	?
COc1ccc(-c2noc(CCCC(=O)NCC3CCCO3)n2)cc1 (centres undefined)	-3.7%	9.2	1.6
O=C1CCCN1C(=O)COc1cc(F)ccc1[N+](=O)[O-]	-22.4%	-11.2	-3.4
COc1cc2[nH]c(=S)n(C3CC3)c(=O)c2cc1OC	-18.2%	-12.0	-58.5*
CCOC(=O)c1cnc2ccc(OCC)cc2c1Nc1ccc(OCc2ccccc2Cl)cc1	.	3.2	.
Cn1c(C(=O)NC2CCCCC2)cc2sccc21	-3.2%	-5.0	-18.7
CCc1nnc(NS(=O)(=O)c2ccc(NC(=O)/C=C/C(=O)O)cc2)s1	17.8%	-10.2	-62.4*
CCCc1cc(=O)oc2cc(OC(C)C(=O)NCC3CCC(C(=O)O)CC3)ccc12 (centres undefined)	5.0%	0.0	22.7
CCn1c(SCC(=O)c2ccc(Cl)cc2)nnc1-c1ccoc1C	-19.0%	-9.3	-61.3*
C=CCc1ccccc1OCC(O)CN1CCN(c2ccccc2)CC1 (centres undefined)	.	5.8	.
O=[N+]([O-])c1ccc(Cc2ccccn2)cc1	3.9%	-6.0	8.3
CCN(CCCn1c(=S)[nH]c2ncccc2c1=O)c1ccccc1	20.5%	-9.0	8.3
OC(COc1c(F)cc(Br)cc1F)CN1CCc2ccccc2C1 (centres undefined)	-6.4%	-20.8	-110.6*
Cc1ccc(-c2noc(-c3ccc(NCc4cccnc4)c([N+](=O)[O-])c3)n2)cc1	.	-25.7	.
CC(=O)N1c2ccccc2C2CCCC[C@H]21 (some centres undefined)	19.1%	-25.7	-5.3
CCC[n+]1c2ccccc2cc2ccccc21	-64.6%	-16.7	?
CC1CCCCN1C(=O)CCC(=O)Nc1nnc(C(F)(F)F)s1 (centres undefined)	?	-2.1	6.0
O=C(Nc1ccccc1)c1cnc(-c2ccccc2)nc1-c1ccccc1	-22.1%	43.0*	27.6
CCCCN(C=O)c1c(CC)nc2c(OCc3ccc(Cl)cc3Cl)cccn12	.	-12.5	-56.9*
SMILES	a7 integrin act	DRD3 agonist	D3 antag
CC1=C(/C=C/C(C)=C/C=C/C(C)=C\C(=O)O)C(C)(C)CCC1	.	0.2	10.7
CCc1ccc(OCC(=O)Nc2ccc3c(c2)c2ccccc2n3CC)cc1	.	-8.7	.
CN(C)CC/C=C1/c2cc(F)ccc2CSc2ccc(F)cc21	-8.1%	-25.8	?
C[C@@H]1NC(=O)/C(=C\c2ccccc2Br)NC1=O	-20.5%	-2.9	-14.9
COc1cc(/C=C2\SC(=O)N(c3cccc(Cl)c3)C2=O)cc([N+](=O)[O-])c1O	8.4%	-28.9	-61.8*
COc1cccc(C(=O)CN2C3=NCCCN3c3ccccc32)c1	-16.1%	-2.5	-61.7*
O=C(COc1ccc(-n2cnnn2)cc1)NC1CCCCC1	19.4%	-6.6	-65.1*
CCc1nc2c(OCc3ccc(F)cc3)cccn2c1N(C)C(=O)c1ccco1	.	-16.1	-10.5
COc1ccc(Cc2noc(CN(C)Cc3cccc(-n4cccn4)c3)n2)cc1OC	-5.5%	1.2	11.1
C#CCNC(=O)C[C@@H]1C[C@@]2(C(=O)OC)CCCCC=C2N(Cc2ccccc2)C1=O	.	3.6	7.0
Cc1ccccc1C1C(C#N)=C2N=C(N)c3ccccc3N2C2=C1C(=O)CCC2 (centres undefined)	-15.8%	8.9	11.5
O=C(c1ccc(S(=O)(=O)N2CCCC2)cc1)N1CCN(Cc2ccc3c(c2)OCO3)CC1	-0.8%	-12.7	-51.5*
COc1ccc([N+](=O)[O-])cc1N(CC(O)CN1CCCCC1)S(=O)(=O)c1ccccc1 (centres undefined)	-14.7%	-13.9	-22.2
COC(=O)c1cc(=O)c2ccc(OC)cc2o1	7.6%	8.5	-15.5
CCn1cc(C(=O)NC(C)CCc2ccccc2)c(=O)c2cc(S(=O)(=O)N(C)C)ccc21 (centres undefined)	?	-3.4	0.0
CN(C)c1ccc(CNC(=O)CCS(=O)(=O)c2ccc3c(c2)oc(=O)n3C)cc1	1.4%	7.3	4.8
COc1ccc(CNC(=O)c2cc(-c3ccccc3OC)on2)cc1	-10.3%[7.66 µM]	-29.1	-62.7*
CCCCNCCCOc1cc(Cl)ccc1Cl	-20.4%	-17.0	?
CNc1nc(-c2ccccc2)c2sccc2n1	.	-12.9	-74.2*
